Assay results from PubChem BioAssay (NCI).
Compounds without any hit were thinned out: in the full panel of roughly 79,000, 15% have a hit. The source made the active and inactive calls. Cut-off read from the data, not from the text of the source: active = growth inhibition above about 70%; inactive = the rest.

Columns and labels:
[1] = NCI Yeast Anticancer Drug Screen. Data for the rad50 strain (AID 155);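 note: 0% = growth of vehicle-only cultures of the same strain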; conditions: S. cerevisiae rad50 strain growth inhibition; at 50.0 µM; active compounds read high
Summary of the method: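 Inhibition values express reduced yeast growth in compound-treated cultures relative to vehicle-treated controls.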

[2] = NCI Yeast Anticancer Drug Screen. Data for the mec2-1 strain (AID 157); conditions: S. cerevisiae mec2-1 strain, at 50.0 µM, active compounds read high
Summary of the method: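 Vehicle-treated cultures served as reference for growth inhibition of compound-exposed mec2-1 yeast.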

[3] = NCI Yeast Anticancer Drug Screen. Data for the sgs1 mgt1 strain (AID 161);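 note: 0% = growth of cultures given vehicle only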; conditions: S. cerevisiae sgs1 mgt1 strain, at 50.0 µM, active compounds read high
Summary of the method: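 Mutant yeast exposed to compound; growth scored against vehicle-only wells.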

[4] = NCI Yeast Anticancer Drug Screen. Data for the cln2 rad14 strain (AID 165);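 note: 0% = growth equal to vehicle treated cultures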; conditions: S. cerevisiae cln2 rad14 strain, at 50.0 µM, active compounds read high
Summary of the method: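 Each compound was tested on cln2 rad14 yeast. Inhibition of growth was calculated against vehicle-exposed controls.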

[5] = NCI Yeast Anticancer Drug Screen. Data for the bub3 strain (AID 167); conditions: S. cerevisiae bub3 mutant strain, at 50.0 µM, active compounds read high
Summary of the method: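 Steps: expose the mutant yeast strain to compound; grow alongside vehicle-treated cultures; measure growth; express inhibition against the vehicle cultures.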

[6] = NCI Yeast Anticancer Drug Screen. Data for the mlh1 rad18 strain (AID 175); conditions: S. cerevisiae mlh1 rad18 strain growth inhibition; at 50.0 µM; active compounds read high
Summary of the method: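 Vehicle-treated cultures served as the reference for growth inhibition in a yeast strain carrying DNA damage repair alterations exposed to each compound.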

Measured: growth inhibition

CCCCCCCCCCCCCCCCn1cnc2c(=S)nc[nH]c21
inactive: [1] -22.1% | [2] -5.25% | [3] -19.1% | [4] -4.75% | [5] 0.5% | [6] -6.9%

NC(CCCC(N)P(=O)(O)c1ccccc1)P(=O)(O)c1ccccc1 (stereo unspecified)
inactive: [1] -37.9% | [2] -40.5% | [3] -63.5% | [4] -9.65% | [5] -45.5% | [6] -46.6%

Cc1cc(Cl)ccc1N=C1NC(=O)C(CC(=O)Nc2cccc(Cl)c2)S1 (stereo unspecified)
inactive: [1] 28.6% | [2] 15% | [3] -8.85% | [4] 27.6% | [5] 1.8% | [6] 10.2%

CC(=O)Nc1ccc(C(=O)NN2C(=O)CSC2c2ccc([N+](=O)[O-])cc2)cc1 (stereo unspecified)
inactive: [1] -24.1% | [2] -39.8% | [3] -54.5% | [4] -6.3% | [5] -24.3% | [6] -53.2%

CC[Si](/C=C(/C)C(C)(C)C)(CC)CC
inactive: [1] 0.9% | [2] -21.9% | [3] -7.05% | [4] -34.1% | [5] -8.05% | [6] -5.1%

Cc1ccc(C)n1N(c1ccccc1)c1ccccc1
inactive: [1] -13.6% | [2] 7.1% | [3] 2.65% | [4] -36.4% | [5] 21.6% | [6] 9.1%

O=C1c2ccccc2C(=O)N1/N=N/N1C(=O)c2ccccc2C1=O
active: [1] 97.5% | [2] 97.7% | [3] 98.1% | [4] 96.1% | [5] 98.6% | [6] 97%

Nc1nc(O)c(N)c(=O)[nH]1
inactive: [1] -18.2% | [2] -16.9% | [3] -15.8% | [4] -17.8% | [5] -4.05% | [6] -20.9%

C=CC(C)(C)C1=CC(=O)C(OC)=CC1=O
inactive: [1] 1.75% | [2] -6.15% | [3] -3.7% | [4] -54.9% | [5] 4.15% | [6] -6.65%

CN(C)CCCNC(=O)NCCCCCCNC(=O)NCCCN(C)C
inactive: [1] 13.1% | [2] -9.85% | [3] 31.7% | [4] 18.4% | [5] 32.4% | [6] 19%

Cn1c2ccccc2c2nnc(N/N=C/c3cccnc3)nc21
inactive: [1] -39.1% | [2] -36.5% | [3] -17.4% | [4] -44.6% | [5] -5.05% | [6] -5.7%

CCOc1c(OC)ccc(C(C)=O)c1O
inactive: [1] -17.8% | [2] -15.2% | [3] -22.1% | [4] -2.35% | [5] 3% | [6] -17.2%

CC(=O)OC1COC(N2C(=O)C(=O)c3cc(Br)c([N+](=O)[O-])cc32)C(OC(C)=O)C1OC(C)=O (stereo unspecified)
inactive: [1] 14.3% | [2] 12.2% | [3] -10.6% | [4] -1.9% | [5] -9.6% | [6] 1.3%

CCCCCC(CN(C)C)C(O)CCc1ccc(Cl)c(Cl)c1 (stereo unspecified)
active: [1] 98.5% | [2] 79.2% | [3] 98% | [4] 98.5% | [5] 80.5% | [6] 98.6%

[CH3][Ga]([CH3])[O]c1ccccc1C=O
inactive: [1] -3.6% | [2] -17.6% | [3] -10.8% | [4] -80.7% | [5] -30.3% | [6] -21.4%

O=C1CCC(=O)C(C(=O)CCC(=O)Nc2cccc(Cl)c2)C1 (stereo unspecified)
inactive: [1] -20.6% | [2] -6.5% | [3] -11.7% | [4] 19.8% | [5] 11.9% | [6] -4.9%

Cc1nc(Nc2ccc(Cl)c(Cl)c2)sc1C(=O)/C=C/c1ccc2c(c1)OCO2
inactive: [1] 39.5% | [2] 23.1% | [3] 13.6% | [4] -2.2% | [5] -7.75% | [6] 38.3%

O=N[C@@H]1CCC[C@H](Cl)C1
inactive: [1] 3.95% | [2] -6.65% | [3] -0.1% | [4] 17.2% | [5] 5.75% | [6] 15.6%

O=C(CN1CCN(c2ccccc2)CC1)N1CCc2c([nH]c3ccccc23)C1c1cccnc1 (stereo unspecified)
inactive: [1] 2.45% | [2] -19.8% | [3] -19.6% | [4] 28.6% | [5] 4.35% | [6] -21.6%

C#CCN(CC#C)C(=O)Nc1ccc(Cl)cc1
inactive: [1] -33.5% | [2] -21.4% | [3] -11.2% | [4] -47% | [5] -16.2% | [6] 3.45%

c1ncn(Sn2cncn2)n1
inactive: [1] -13.2% | [2] -6.9% | [3] -4.25% | [4] -23.8% | [5] -5.9% | [6] -0.85%

CCN(CC)CN1C(=O)C(=O)c2ccccc21
inactive: [1] 6.8% | [2] -25.4% | [3] 2.6% | [4] 24.4% | [5] 12.8% | [6] 10.3%

CCSc1nc(C)cc(=O)[nH]1
inactive: [1] 28% | [2] -1.35% | [3] 9.6% | [4] 6.15% | [5] 13.2% | [6] 27.9%

Cc1cc(C)c(C(CC(=O)O)C(CC(=O)O)c2c(C)cc(C)cc2C)c(C)c1 (stereo unspecified)
inactive: [1] -0.25% | [2] 1.5% | [3] -16.6% | [4] -21.4% | [5] -6.85% | [6] 32.4%

O=C(Nc1ccccc1)Oc1ccc(/C=N/Sc2cccc([N+](=O)[O-])c2)cc1
active: [3] 73.8% | [5] 73.8%
inactive: [1] 67.1% | [2] 60.6% | [4] 21.2% | [6] 62.2%

Nc1ncnc(N)c1NC(=O)CCCc1ccccc1
inactive: [1] 5.85% | [2] 18.6% | [3] -2.95% | [4] 1% | [5] 33.5% | [6] 15.9%

CCOC(=O)c1ccc(N)cc1
inactive: [1] 19.2% | [2] 20.1% | [3] -3.1% | [4] -9.55% | [5] -18.6% | [6] -1.8%

COc1c(NC(=O)Nc2ccc(SC)cc2)cccc1[N+](=O)[O-]
inactive: [1] 2.35% | [2] 15.6% | [3] 23.6% | [4] 5.1% | [5] 41.3% | [6] 9.65%

CCC(COC(=O)CC[C@@H](NC(=O)C(C)NC(=O)C(C)OC1C(O)C(CO)OC(OCc2ccccc2)C1NC(C)=O)C(N)=O)NC1c2ccccc2Nc2cccc([N+](=O)[O-])c21 (stereo partly specified)
inactive: [1] 5.65% | [2] -9.7% | [3] -13.8% | [4] 6.4% | [5] -17.9% | [6] -10.7%

CCC(=O)OCCCc1ccccc1
inactive: [1] 22.1% | [2] 8.25% | [3] 15.8% | [4] 9.25% | [5] 12.3% | [6] 10.8%

CN(C)Cc1ccc2ccccc2c1
inactive: [1] 0.2% | [2] 7.1% | [3] 9.95% | [4] -39.1% | [5] 6.85% | [6] -14.3%

C/C(=N\NC(=O)/C(C#N)=C\c1ccc(N(CCC#N)CCC#N)cc1)c1ccccc1
inactive: [1] 0.2% | [2] -14.2% | [3] -20.5% | [4] -6.9% | [5] -7.4% | [6] -1.95%

COC1=CC(=O)C(C(C)=O)=C(O)C1=O
inactive: [1] 0.05% | [2] -7.95% | [3] -6.5% | [4] 4.7% | [5] -5.6% | [6] -4.05%

O=C(c1ccccc1)C1C=CC=CN1Cc1ccccc1S(=O)(=O)O (stereo unspecified)
inactive: [1] 13.5% | [2] 0.6% | [3] -3.95% | [4] 3% | [5] 1.75% | [6] -19.2%

CC(=O)OCC1OC(SC2=NC(=O)CS2)C(OC(C)=O)C(OC(C)=O)C1OC(C)=O (stereo unspecified)
inactive: [1] 3.3% | [2] -1.8% | [3] 1.45% | [4] -6.6% | [5] -8.85% | [6] 17.4%

O=C(Cl)Cc1ccccc1[N+](=O)[O-]
inactive: [1] 14.5% | [2] 14.6% | [3] 12.4% | [4] 6.55% | [5] -20.4% | [6] 12.9%

C/C=C(\CC)C(C)(C#N)C(=O)OCC (stereo unspecified)
inactive: [1] -13.3% | [2] -33.3% | [3] -21.2% | [4] -3.45% | [5] -27.8% | [6] -29.1%

Nc1ccc(CC(N)C(=O)O)cc1 (stereo unspecified)
inactive: [1] -2.7% | [2] -12.8% | [3] -22.3% | [4] -5.6% | [5] -6.55% | [6] -13.3%

CCn1nnc2c(C(N)=O)ncn2c1=O
inactive: [1] 0.6% | [2] -38.7% | [3] -44.1% | [4] 14.1% | [5] -14.8% | [6] -16.6%

CC1=CC(=N/S(=O)(=O)c2ccccc2)/C2CC(C)=C(C)CC2/C1=N\S(=O)(=O)c1ccccc1 (stereo unspecified)
inactive: [4] 56.6%
active: [1] 82.6% | [2] 78.6% | [3] 93% | [5] 81.2% | [6] 85.3%

O=C(O)C(=Cc1ccc([N+](=O)[O-])cc1)C(=O)O
inactive: [1] 11.1% | [2] -21.8% | [3] 5.95% | [4] -7.35% | [5] -0.7% | [6] -11.6%
